# Values without a mark were called inactive. How the calls were made is not given here.
# B1: d4r1_design_ppi_144_dldesign_0_cycle0_af2pred (protein)
# chain: DEETKKAVEEAKKAAKEAEEIAKKYPELKPLAEQAKKAAKYAEKYAKENPIAAKNAMKATKAIAEEMKKLA
# B2: d4r1_design_ppi_310_dldesign_0_cycle0_af2pred (protein)
# chain: MEAIEEMRKKKEEAIKEAEESNPEEGAKIMEEAMKEIQEIANKAIKSSSSEEAKKILEEHEKLVEELEKKKEELKKKAEEEKK
# B3: d4r1_design_ppi_352_dldesign_0_cycle0_af2pred (protein)
# chain: AAAEQNAKNLKEAEKAKKEAEEAKKLAKEDVAKGAEKLTEAAKKLAEIYEKASPEIQPYVAKELQEVAKAAQEAIKAKLEKDAA
# B4: d4r1_design_ppi_104_dldesign_0_cycle0_af2pred (protein)
# chain: MSIEERLEELEKRLTEETKKEAEENLKRLEEVAKELAELDPELAPEAKKALEEAKKLFEDPEKIFEAAALARESLEEFEKRLKELKE
# B5: d3r1_design_ppi_981_dldesign_0_cycle1_af2pred (protein)
# chain: MEEFAKEMEKWSEEAAKKYEEAKELAKKDPKEGVKVLEEAIKELEEKAKEYEKKGPYGKNIAKALNWLAKKFKELKKKIEAS
# B6: d3r1_design_ppi_859_dldesign_0_cycle1_af2pred (protein)
# chain: ESELLKQVAEAVQQAVKAALKDPEEAKKVVEKALELDAEKAIEVAKSLAEAYKIAGNEEKAAAAKKVAELLEKLSKERK
# B7: d4r2_design_ppi_27_dldesign_0_cycle1_af2pred (protein)
# chain: GKEKEEKEKAEKIVEEAKKELEEAKEYGKKTTKEEGAEKLEEVAKKLKEKAEEFLATGKEEWKHAGAKLESLAIRAELYAKGLRRE
# B8: d3r1_design_ppi_688_dldesign_0_cycle1_af2pred (protein)
# chain: AVENAKKAAEQATKALKAYATEEEKEEAEKKGKEFKKLAEEAKADPSKAEEVLNKLLKEAKEYDKKLEEKEKKEKEE
# B9: d3r1_design_ppi_851_dldesign_0_cycle0_af2pred (protein)
# chain: DEVKKLLEEAKKLAEKAEELAKKGGSVEEVEKAAEKAQEAAVKAIKLAAKTEDGEKLTKEAGKYAQKATQAAAEAKEKAKKEA
# B10: d4r2_design_ppi_53_dldesign_0_cycle1_af2pred (protein)
# chain: EEAKARAEKAFARAKALKARAKELKAKGEELFANAPELGEESLKRGKVYKLQAEQYEARAEEAEALGKELAAA
# B11: d4r1_design_ppi_77_dldesign_0_cycle1_af2pred (protein)
# chain: MKEEEKALEKANEYIEKAEELAKKALENGEGDEVFSEAGKLLEKAVEEAEKNKENREEILKRVQEVRDLLREAVLKRLKAE
# B12: d4r2_design_ppi_34_dldesign_0_cycle0_af2pred (protein)
# chain: SGAGQAKMERNAALSSLRAAKANPALAEIAAEDAIEAAKRALAVPEASPEVKEEAERVRKEAEAVGAAAKAAKAA
# B13: d4r2_design_ppi_24_dldesign_0_cycle1_af2pred (protein)
# chain: SMEKEKEEELKNYAKQVAGKAFTYSDQLKEVAEKTGLEELKEKAEELEKLGKEALENPEKAKEYEAKAKEVFKEGRELYKKAK
# B14: d4r1_design_ppi_77_dldesign_0_cycle0_af2pred (protein)
# chain: MKEKEEALKEAKKHLKEAEKLAEEAEKNGKGDELFSKLGKHLQEAAKYAEKNKENQEEINKELQKVAKKARDAILKVQKAR
# B15: d3r1_design_ppi_891_dldesign_0_cycle1_af2pred (protein)
# chain: AEEALKEEMVKKAKEVAEKAAKAGYPEEAKQAAKAGAAFAPEKGEEIKKYAEEEIKKAEKEKEEKKKKEKEKKE
# B16: d4r2_design_ppi_48_dldesign_0_cycle1_af2pred (protein)
# chain: DFTAKAAAQAKKYKAEAKANAADPEKVGEVLAKALKAANEAKEAGNPAAAAALKAAADEILKINRESLLKEET
# B17: d3r1_design_ppi_734_dldesign_0_cycle0_af2pred (protein)
# chain: SSEEELKLLTGKNALEILPEILKEAEKLLKEAKKTGDKEKLKEAIKQAENAIAAAKAAAIVDPKKAEEYKKKAEKLKKEAEKLL
# B18: d3r1_design_ppi_897_dldesign_0_cycle0_af2pred (protein)
# chain: MEAKEKVKKLTEEAIKYAEEAGDKETAEEAKKGGEALLAGAKEAEELAKKNPVAGASLQEAVIKSAELFAKSIKEEVEKKK
# B19: d4r2_design_ppi_24_dldesign_0_cycle0_af2pred (protein)
# chain: KKEEEEKEKLKNFAKQASGKAEALSDQLKDVAEKTGSEELKEKAKKLEELGKEAEKNPELGKKKEEEAKKVHKEGKEYYKAKK
# B20: d4r1_design_ppi_33_dldesign_0_cycle0_af2pred (protein)
# chain: SEEEEKNAENLKKAAEELEKIAEEGIKKGASVEEIKKKLEEKGKEFAKKYPKNAKSYLELAKIVAKEAEKKLK
# B21: d3r1_design_ppi_985_dldesign_0_cycle1_af2pred (protein)
# chain: EEAEKLLKEIKEKSEKAIKLAEEGKIEEAEKELQEALKIAQELAKKYPEAAPEAAKIVNKAATELEKKKEEQKKKLE
# B22: d3r1_design_ppi_728_dldesign_0_cycle0_af2pred (protein)
# chain: SLKESVDKKVEKLKEEAKKLAKYDPELAKKAIEYAEKAKKAKTLEEAGKYANKASEYIEEAEKKAKEKKEEEAK
# B23: d4r2_design_ppi_49_dldesign_0_cycle0_af2pred (protein)
# chain: GKIEELKKKLKEAEKKLEEAKEKLNKAKAEAESYRIRAEANKENKEKYLKKAEEIEKEEIEKAKKEIEEYEKEKKEAEKKLKEAKE
# B24: d4r2_design_ppi_27_dldesign_0_cycle0_af2pred (protein)
# chain: SEEEKKKKEAEKKVEEAKKKLEEAKKFAKEGKKEEGAKKLEEVAKELDEKADEFFASGSEEYREAGAKLGSLSIRAKLYAEGLKAK
# B25: d4r1_design_ppi_219_dldesign_0_cycle1_af2pred (protein)
# chain: AAEAEEYRKKAAEYIQELQELKTEIKATGTEEQAKKADEIWEEYKKKVKEAKEKYKDGTDLELAKALYKIAKENYEKLKELKE
# B26: d4r1_design_ppi_339_dldesign_0_cycle0_af2pred (protein)
# chain: SEKAEKAAKEAEEEAKKAKELAKEAAKLSPSYAAAFKKLAEAFKKAAKLLKEDYEKGLKEFKELKKSFELAKKAAAKAKAAAAA
# B27: d4r1_design_ppi_339_dldesign_0_cycle1_af2pred (protein)
# chain: AEEAEKAAKEAEEKAKEAEELAKEAAKLHPTYAQAFELLAKAFKKAAELLKKDYKEGKKYFEELKESFERAKKALAIAKKEKAA
# B28: d4r1_design_ppi_104_dldesign_0_cycle1_af2pred (protein)
# chain: MSIEERLEELEKRLYEEIKKKAEEYLEELEKESEKLAKLDPSLAEEAKKKYEEAKELYKDPETVYLSKSHAEENLEEVKKKIKELES
# B29: d3r1_design_ppi_728_dldesign_0_cycle1_af2pred (protein)
# chain: DIRENIKKLAKELKKEAEKLSEYDPELAKKAIEYAKKAEAAKTAEEAAKYATKAAEYVEKAEELAKKKKEELEK
# B30: d4r1_design_ppi_174_dldesign_0_cycle0_af2pred (protein)
# chain: SMEEKEAAEKMKELNEIAYEEYERVVKEGTEEAAREAMRRIMEKAKEHPYKETALKYVEVTLKHLKEEVSPEAAKAAEEELKRELA
# B31: d4r1_design_ppi_144_dldesign_0_cycle1_af2pred (protein)
# chain: DEEVKKAAKEAKEAAKEAEKLAKKDKSLKPLAEQAKKAAKYAEYYTKINPTLALNAAKAAKKIYEEMKKLA
# B32: d4r2_design_ppi_0_dldesign_0_cycle1_af2pred (protein)
# chain: VAKELAKKFQKAIEALFEASTIEEVPEARAKVKEARKIAREGVENPETAKEKLEEGVKLVEKKAKEMEEKKKKEEEEKLK
# B33: d3r1_design_ppi_729_dldesign_0_cycle0_af2pred (protein)
# chain: DEEKKAKEAAEEAIKAKEKLGTGKEVKKTADEAFAAAKKATPEQAKALYKKLLEWFKEEKAKAEAEIAAA
# B34: d4r1_design_ppi_171_dldesign_0_cycle0_af2pred (protein)
# chain: MEKIEEANKLLKKALELLKEVGEEYYKKVMEAIKTEGIDAAVEKAKEIAKELKKKDKEKGKIAEEAYKNLEKAKELIKEIYEE
# B35: d4r1_design_ppi_171_dldesign_0_cycle1_af2pred (protein)
# chain: MKEIEEAQKKYKEALEKLKEVGEEYYQAVLDAIKNKGIEEAVKTAEKLAKELEKEDPEKGKKAKEAAELLKEAKKLIEKVRKE
# B36: d3r1_design_ppi_994_dldesign_0_cycle0_af2pred (protein)
# chain: MEELEKVAKKILKEAKKRAEEAAKKGAESENGEEVFTKGLQETLEKASEEAEKAGLPDELAVKVLKEIVKYGNEVKKAALAARA
# B37: d3r1_design_ppi_897_dldesign_0_cycle1_af2pred (protein)
# chain: MEALKAVEEKMKEAIEYAKKAGDEELAKEAEKRRKALLAGAERAVEVAKKNPVAGASLAQAVIKSAELASEYFKELVEKKK
# B38: d4r1_design_ppi_425_dldesign_0_cycle1_af2pred (protein)
# chain: AAEAAAAAEKAAAAAGEKAGKAAAEHVAAGAKAGTLPQAVQDVLEQTSELKYKGDEVAAKAAYEAAREAAKAARAAA
# Biological target: VTCN1, Q7Z7D3
# Sequence (Q7Z7D3 whole entry): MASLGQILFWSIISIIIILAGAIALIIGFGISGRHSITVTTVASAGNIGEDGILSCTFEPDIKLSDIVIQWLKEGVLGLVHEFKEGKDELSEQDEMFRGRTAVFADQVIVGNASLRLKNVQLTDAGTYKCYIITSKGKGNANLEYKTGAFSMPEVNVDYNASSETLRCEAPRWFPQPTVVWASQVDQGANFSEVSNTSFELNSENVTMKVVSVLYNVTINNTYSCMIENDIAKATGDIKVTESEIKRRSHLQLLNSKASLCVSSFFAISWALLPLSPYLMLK
row,Binder,binding in a display sort
1,B1,not found
2,B2,not found
3,B3,not found
4,B4,not found
5,B5,not found
6,B6,not found
7,B7,not found
8,B8,not found
9,B9,not found
10,B10,not found
11,B11,not found
12,B12,not found
13,B13,not found
14,B14,not found
15,B15,not found
16,B16,not found
17,B17,not found
18,B18,not found
19,B19,not found

row,Binder,binding in a display sort
1,B20,not found
2,B21,not found
3,B22,not found
4,B23,not found
5,B24,not found
6,B25,not found
7,B26,not found
8,B27,not found
9,B28,not found
10,B29,not found
11,B30,not found
12,B31,not found
13,B32,not found
14,B33,not found
15,B34,not found
16,B35,not found
17,B36,not found
18,B37,not found
19,B38,not found

# Source: publication PMC13494018
